Screens deposited in PubChem by National Center for Advancing Translational Sciences (NCATS).
Sampled rows, rich in hits. Any-hit rate of the full collection: about 6%.
D3 antag: qHTS of D3 Dopamine Receptor Antagonist: qHTS. max response, negative = inhibition, %. AID 652054, 2013. D3R cells, DiscoveRx beta-arrestin luminescence, antagonist mode; active compounds read low. D(3) dopamine receptor (Homo sapiens), P35462. 360,000 tested, 2.5% active; in the data active = max response below about -50%; inconclusive = no clear call, values can overlap the other calls; note: % is set by controls: 0 for no effect and ±100 for the full control effect
Target sequence (P35462 whole entry, looked up): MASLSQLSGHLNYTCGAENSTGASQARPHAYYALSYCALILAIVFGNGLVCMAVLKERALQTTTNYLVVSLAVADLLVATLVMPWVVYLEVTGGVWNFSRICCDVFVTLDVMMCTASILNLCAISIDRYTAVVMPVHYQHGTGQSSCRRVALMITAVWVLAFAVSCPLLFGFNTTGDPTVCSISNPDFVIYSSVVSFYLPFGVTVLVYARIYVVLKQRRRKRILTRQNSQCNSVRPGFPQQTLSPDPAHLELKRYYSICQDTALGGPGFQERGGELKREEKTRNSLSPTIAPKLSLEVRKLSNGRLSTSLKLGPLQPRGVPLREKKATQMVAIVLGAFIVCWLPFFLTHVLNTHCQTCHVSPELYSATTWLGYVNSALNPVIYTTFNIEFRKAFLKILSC
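Cells expressing the human receptor were seeded at 1500 cells/well, incubated overnight at 37 degrees C in 5% CO2, then exposed to library compounds with dopamine controls for 90 minutes at 37 degrees C before luminescent detection.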
D1 antag: Antagonist of Human D 1 Dopamine Receptor: qHTS. HEK293 TREx D1 cells, calcium flux, dopamine EC80; active compounds read low. 360,000 tested, 3.2% active. activity change, negative = inhibition, % at 10 µM. D(1A) dopamine receptor (Homo sapiens), P21728; in the data active = activity change below about -30%; note: % is set by controls: 0 for no effect and ±100 for the full control effect
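HEK293 T-REx cells expressing inducible, force-coupled D1 receptor; no-wash Ca dye, 30–90 min RT. Cmpd → 180 s read at 1 Hz → EC80 DA → 180 s read.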
Chronic BCR inh: qHTS Assay to Find Inhibitors of Chronic Active B-Cell Receptor Signaling | ABC-DLBCL IkBa-CBG/CBR reporter, luminescence ratio, 4 h | Potency, µM (doses to about 46.1 µM), for inactives: top-dose activity change, negative = inhibition, actives largely listed as inhibitors | 340,000 tested, 0.05% active; active = well fitted inhibition curve with a large enough effect in the signal ratio, with a control signal flat, not every such curve was filed as active; inconclusive = small, poorly fitted or top-dose-only effect, or effect the other way, or a change in a side signal; the % refers to the signal ratio;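 note: potency is the fitted concentration of half-maximal effect; plate controls were basal doxycycline-induced cells for no effect and cells given 10 µM MG132 for full effect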
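Concentration-response series (up to 46 uM) were applied to TMD8 dual-reporter cells for 4 h at 37C with doxycycline. Green/red ratio, after filter-overlap correction, defined %Activity; red signal alone was normalised to basal cells and zero luminescence.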
D1 potentiator: Potentiators of Human D1 Dopamine Receptor: qHTS; D(1A) dopamine receptor (Homo sapiens), P21728; HEK293 TREx D1 cells, calcium flux, dopamine EC20 potentiation; potentiation, % at 10 µM; 360,000 tested, 0.036% active; AID 504651, 2011; in the data active = potentiation above about 30%; note: 0% is about no effect
D3 ag: qHTS of D3 Dopamine Receptor Agonist: qHTS; D3R DiscoveRx beta-arrestin cells, luminescence, 90 min; max activation, %; 410,000 tested, 0.58% active; in the data active = max activation above about 30%; note: 0% is about no effect
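Agonist-mode cell screen: cells plated at 1500/well and incubated overnight at 37 °C, then exposed to library compounds for 90 min at 37 °C. Detection reagent was added for 30–60 min at room temperature, and luminescence was read.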
D1 ag: Allosteric Agonists of the Human D1 Dopamine Receptor: qHTS; D(1A) dopamine receptor (Homo sapiens), P21728; HEK293 T-REx D1 cells, calcium flux, agonist mode; activation, % at 2 µM; 360,000 tested, 1% active; in the data active = activation above about 30%; note: 0% is about no effect
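Tetracycline-induced HEK293 TREx D1 cells, force-coupled to calcium signalling, were dye-loaded with a no-wash calcium kit. Compound was pin-added after a 10 s baseline. Fluorescence was read kinetically at 1 cycle/s for 180 s, with calcium rises flagged as agonism.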
The depositor's hits bear a star.

For COc1cccc(C2=NOC(C(=O)Nc3cc(C)nn3-c3ccccc3)C2)c1OC (stereo unspecified) the results were D3 antag -26, D1 antag 5, Chronic BCR inh inconclusive, D1 potentiator 0, D3 ag -9 and D1 ag 6.
For Cc1cc(C)cc(-n2ccnc2SCC(=O)Nc2ccc(C)c(Cl)c2)c1 the results were D1 antag -40*, D1 potentiator 1, D3 ag -7 and D1 ag 3.
For Cc1nc(-c2ccc(Cl)cc2)oc1COC(C)(C)C(=O)O the results were D3 ag -2.
COc1ccc(CCNC(=O)CSc2ccc3ccccc3c2)cc1OC was read as D3 antag 12, D1 antag 17, Chronic BCR inh inconclusive, D1 potentiator 9, D3 ag -23 and D1 ag 2.
CNc1ccc(Br)cc(C(=O)/C=C/c2cc(OC)ccc2OC)c1=O was read as D3 antag 0, D1 antag 1, Chronic BCR inh inconclusive, D1 potentiator 1, D3 ag -7 and D1 ag -2.
CCc1c(C)sc2c1CCN(C(=O)Nc1cc(Cl)c(OC)cc1OC)C2c1ccccc1 (stereo unspecified) was read as D1 antag -12, D1 potentiator 0, D3 ag -18 and D1 ag 1.
Screening Clc1ccc2oc(-c3cccnc3)nc2c1 returned D3 antag 48, D1 antag -37*, Chronic BCR inh inconclusive, D1 potentiator -2, D3 ag 3 and D1 ag 6.
Screening Cc1noc(C)c1COC(=O)CCc1nc2ccccc2s1 returned D3 antag 4, D1 antag -32*, Chronic BCR inh inconclusive, D1 potentiator -1, D3 ag -1 and D1 ag 2.
Screening CC(C)c1ccc(NC(=O)c2ccc3c(c2)CCCN3S(C)(=O)=O)cc1 returned D1 antag -13, D1 potentiator 3, D3 ag -16 and D1 ag -1.
Screening Cc1ccc(NC(=S)Nc2ccc(Br)cc2)cc1 returned D3 antag 15, D1 antag -33*, Chronic BCR inh 12%, D1 potentiator -15, D3 ag 0 and D1 ag 14.
For O=C(NCc1ccc(OC(F)(F)F)cc1)c1cccc2c1C(=O)c1ccc(N3CCCC3)cc1S2(=O)=O the results were D3 antag -51*, Chronic BCR inh -5% and D3 ag -13.
Cc1cc(Cl)c(OCCOCCN2CCN(C)CC2)c(Br)c1 was read as D3 antag 1, D1 antag 7, Chronic BCR inh 1%, D1 potentiator -1, D3 ag -22 and D1 ag 4.
O=C(OCc1nnc(-c2ccccc2)o1)c1ccc(CO)cc1 was read as D3 antag -51*, D1 antag -6, Chronic BCR inh -1%, D1 potentiator 7, D3 ag -4 and D1 ag 9.
For Cc1[nH]c2c(C)cccc2c1CCNC(=O)c1ccc2c(c1[N+](=O)[O-])C(=O)c1ccccc1C2=O the results were D3 antag -56*, D1 antag 19, Chronic BCR inh inconclusive, D1 potentiator 1, D3 ag 0 and D1 ag 1.
Screening O=C(CCCSc1nc2ccccc2[nH]1)Nc1nnc(C2CC2)s1 returned D3 antag 9, D1 antag -36*, Chronic BCR inh 2%, D1 potentiator -11, D3 ag 1 and D1 ag 4.
`O=C(c1ccccc1)c1coc2c1C(=O)c1ccccc1C2=O` gave D3 antag -13, D1 antag -10, Chronic BCR inh -3%, D1 potentiator -3, D3 ag -7 and D1 ag 2.
